APOBEC3A inh: APOBEC3A ssDNA deaminase inhibitors, primary screen, selectivity assay for APOBEC3G inhibitor project, biochemical, FAM/TAMRA oligo cleavage fluorescence. recombinant A3A, FAM/TAMRA ssDNA deamination fluorescence. 330,000 compounds, 0.41% hits. inhibition, % at 20 µM. DNA dC->dU-editing enzyme APOBEC-3A (Homo sapiens), P31941;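 active = at least 40% inhibition at 20 µM here, with at most 30% in a related deaminase screen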;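 also: plate controls were A3A with DMSO for no effect and wells lacking A3A enzyme for full effect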
Target sequence (P31941 whole entry, looked up): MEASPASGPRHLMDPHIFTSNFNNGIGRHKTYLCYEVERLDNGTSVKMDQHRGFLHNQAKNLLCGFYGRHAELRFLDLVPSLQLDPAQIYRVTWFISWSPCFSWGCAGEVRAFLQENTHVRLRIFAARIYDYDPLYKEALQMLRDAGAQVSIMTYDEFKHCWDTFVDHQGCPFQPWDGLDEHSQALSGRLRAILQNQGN
GC-B act: human GC-B receptor activators, primary screen, HEK293 GC-B cells, cGMP TR-FRET, EC30 CNP. activation, % at 10 µM. 370,000 compounds, 0.11% hits. Atrial natriuretic peptide receptor 2 (Homo sapiens), P20594. AID 1920062, 2024. 0% at EC30 CNP, 100% saturating CNP;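 active = activation at 10 µM reaching about 35% in either raw or pattern-adjusted values, limit read from the data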
APOBEC3G inh: APOBEC3G DNA deaminase inhibitors, primary screen, biochemical, fluorescence, single-stranded DNA substrate, uHTS; DNA dC->dU-editing enzyme APOBEC-3G (Homo sapiens), Q9HC16; recombinant A3G, ssDNA deamination FAM/TAMRA fluorescence; inhibition, % at 20 µM; 330,000 compounds, 0.28% hits; AID 493012, 2011;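 active = inhibition of at least 40% at 20 µM, with no more than 30% in the related APOBEC3A deaminase screen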;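 also: plate controls were DMSO wells with A3G for no effect and wells lacking A3G enzyme for full effect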
Target sequence (Q9HC16 whole entry, looked up): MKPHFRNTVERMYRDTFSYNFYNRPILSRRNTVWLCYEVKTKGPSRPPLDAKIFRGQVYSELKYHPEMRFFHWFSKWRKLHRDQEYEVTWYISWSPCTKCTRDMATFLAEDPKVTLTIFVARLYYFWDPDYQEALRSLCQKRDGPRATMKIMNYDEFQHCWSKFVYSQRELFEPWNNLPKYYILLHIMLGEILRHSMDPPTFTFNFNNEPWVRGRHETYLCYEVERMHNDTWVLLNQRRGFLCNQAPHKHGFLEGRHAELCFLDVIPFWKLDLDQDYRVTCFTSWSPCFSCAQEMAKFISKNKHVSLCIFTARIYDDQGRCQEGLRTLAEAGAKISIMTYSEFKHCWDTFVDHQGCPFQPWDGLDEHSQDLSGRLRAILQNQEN
FAS TE block: FAS thioesterase domain inhibitors, primary screen, biochemical, fluorescence intensity, uHTS; Fatty acid synthase (Homo sapiens), P49327; recombinant FAS-TE, OMFH fluorogenic substrate, fluorescence endpoint; inhibition, % at 15 µM; 360,000 compounds, 0.67% hits;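 active = compounds whose normalised, plate-corrected inhibition of enzyme fluorescence in the single-dose primary screen is 50% or more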;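 also: 0% = DMSO with enzyme and 100% = substrate without enzyme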
NPR1 activator: GC-A stimulated cGMP production enhancers – HEK293 GC-A cells, cGMP TR-FRET, EC30 ANP, primary screen; 370,000 compounds, 0.14% hits; AID 1671463, 2021; Atrial natriuretic peptide receptor 1 (Homo sapiens), P16066; 0% at EC30 ANP, 100% saturating ANP; activation, % at 10 µM; in the data active = activation above about 40%
FAS-TE inh conf: FAS thioesterase domain inhibitors, confirmation, biochemical, fluorescence intensity, single concentration; shares compounds with FAS TE block; inhibition, % at 15 µM; recombinant FAS-TE, OMFH fluorogenic substrate; 2,300 compounds, 45% hits;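 active = compounds inhibiting the enzyme by at least 50% at 15 µM in any one of the replicates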;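 also: 0% = enzyme with DMSO only and 100% = wells lacking enzyme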
An asterisk follows results filed as active. This is a sample that favours compounds with a hit; in the whole collection about 1.4% have one here.

Results for CCOC(=O)[C@]12Cc3ccc(C)cc3[C@H]1N(C1CCCCC1)C(=O)c1cc(OC)ccc12 ?
GC-B act: -19; FAS TE block: 77*; NPR1 activator: -27; FAS-TE inh conf: 28*

Results for O=c1[nH]c2ccccc2n1C1CCN(C(c2cc3ccccc3o2)c2nnnn2-c2ccc3c(c2)OCCO3)CC1 (configuration not stated) ?
GC-B act: 3; FAS TE block: 66*; NPR1 activator: 0; FAS-TE inh conf: 13

What do the screens show for `CCOC(=O)[C@]12Cc3ccc(C)cc3[C@H]1N(C1CCCCC1)C(=O)c1ccccc12`?
GC-B act: -19; FAS TE block: 80*; NPR1 activator: -23; FAS-TE inh conf: 24*

What do the screens show for `CC(C)S(=O)(=O)N1Cc2ccc(Br)cc2-n2nncc2C1`?
GC-B act: 8; NPR1 activator: 1

How did CN1C2CCC1C(C(=O)Oc1ccccc1)C(c1ccc(Cl)cc1)C2 (configuration not stated) do in these assays?
GC-B act: -23; NPR1 activator: -26

What do the screens show for `Oc1c(Br)c(Br)c(Br)c(Br)c1Br`?
APOBEC3A inh: 2; APOBEC3G inh: -10; FAS TE block: 60*; FAS-TE inh conf: 72*

How did CCOC(=O)[C@]12Cc3cc(Cl)ccc3[C@H]1N(C1CCCCC1)C(=O)c1cc(OC)ccc12 do in these assays?
GC-B act: -19; FAS TE block: 84*; NPR1 activator: -28; FAS-TE inh conf: 39*

What do the screens show for `C[N+]1(C)C2CC[C@H]1CC(OC(=O)C(CO)c1ccccc1)C2` (some centres not stated)?
APOBEC3A inh: -2; GC-B act: -1; APOBEC3G inh: -4; FAS TE block: -6; NPR1 activator: 3

What do the screens show for `CCCCCN1C(=O)c2cc(OC)ccc2[C@@]2(C(=O)OCC)Cc3cc(OC)ccc3[C@@H]12`?
GC-B act: -6; FAS TE block: 52*; NPR1 activator: -16; FAS-TE inh conf: 40

What do the screens show for `N#Cc1ccc2nc(-c3ccc(CN4CCC(n5c(=O)[nH]c6ccccc65)CC4)cc3)c(-c3ccccc3)nc2c1`?
GC-B act: 6; FAS TE block: 93*; NPR1 activator: 5; FAS-TE inh conf: 7

How did Fc1ccc2nc(-c3ccc(CN4CCC(n5nnc6ccccc65)CC4)cc3)c(-c3ccccc3)nc2c1 do in these assays?
GC-B act: 1; NPR1 activator: 7

What do the screens show for `Cc1ccc(-n2c(O)c(/C=N/Nc3ccccc3)c(=O)[nH]c2=O)cc1C`?
APOBEC3A inh: -3; GC-B act: 1; APOBEC3G inh: 5; NPR1 activator: -2

How did O=[N+]([O-])c1cccc(CN2CC=C(c3ccc(F)cc3)CC2)c1 do in these assays?
APOBEC3A inh: -3; GC-B act: 7; APOBEC3G inh: -5; FAS TE block: 57*; NPR1 activator: -1; FAS-TE inh conf: 53*

How did CC(NC(=O)OCc1ccccc1)P(=O)(Oc1ccccc1)Oc1ccccc1 (configuration not stated) do in these assays?
GC-B act: -6; NPR1 activator: -3

What do the screens show for `CC(C)(C)NC(=O)C1CN=C(c2ccccc2)c2cc(Cl)ccc2N1C(=O)C1CCC1` (configuration not stated)?
GC-B act: -21; NPR1 activator: -22

What do the screens show for `O=c1[nH]c2ccccc2n1C1CCN(C(CCc2ccccc2)c2nnnn2C2CCCCC2)CC1` (configuration not stated)?
GC-B act: 7; FAS TE block: 55*; NPR1 activator: -12; FAS-TE inh conf: 19

Results for COC(=O)C1=C(c2ccc(-c3ccccc3)c(F)c2)C[C@@H]2CC[C@H]1N2C(=O)NC1Cc2ccccc2C1 ?
APOBEC3A inh: -1; GC-B act: -6; APOBEC3G inh: -11; FAS TE block: 53*; NPR1 activator: 1; FAS-TE inh conf: 33

How did CC(NC(=O)OC1CC2CCC1(C)C2(C)C)P(=O)(Oc1ccccc1)Oc1ccccc1 (configuration not stated) do in these assays?
GC-B act: -3; NPR1 activator: 0

Results for Cc1cccc(C)c1-n1nnnc1C(c1cccc2ccccc12)N1CCC(n2c(=O)[nH]c3ccccc32)CC1 (configuration not stated) ?
GC-B act: 9; FAS TE block: 86*; NPR1 activator: -1; FAS-TE inh conf: 17

Results for CC(=O)C1=C(C)OC2=C(C(=O)CCC2)[C@@]12C(=O)N(C)c1ccccc12 ?
GC-B act: 0; NPR1 activator: 8

How did CCOC(=O)[C@]12Cc3c(cc(OC)c(OC)c3OC)[C@H]1N(C1CCCCC1)C(=O)c1ccccc12 do in these assays?
GC-B act: -15; FAS TE block: 81*; NPR1 activator: -23; FAS-TE inh conf: 62*

How did COC1CC=C2CCN3CCC4=C(CC(=O)OC4)C23C1 (configuration not stated) do in these assays?
GC-B act: -7; NPR1 activator: 5

Results for CCOC(=O)[C@]12Cc3cc(C)ccc3[C@H]1N(C1CCCCC1)C(=O)c1ccccc12 ?
GC-B act: -18; FAS TE block: 82*; NPR1 activator: -22; FAS-TE inh conf: 33*

What do the screens show for `CC(C)C[C@H]1N=C(c2ccccc2)c2ccccc2N(CC(=O)NC(C)(C)C)C1=O`?
GC-B act: -17; NPR1 activator: -20

What do the screens show for `O=C(CN1C(=O)[C@@H](Cc2ccc(O)cc2)N=C(c2ccccc2)c2ccccc21)NC1CCCCC1`?
GC-B act: -8; NPR1 activator: -8

Results for O=[N+]([O-])c1ccccc1CN1CC=C(c2ccc(F)cc2)CC1 ?
APOBEC3A inh: -7; GC-B act: 1; APOBEC3G inh: -4; FAS TE block: 26; NPR1 activator: 1

What do the screens show for `O=C(NCCN1CCC2(CC1)C(=O)NCN2c1ccccc1)c1cccs1`?
GC-B act: 1; NPR1 activator: -6

High-throughput results: PubChem, Sanford-Burnham Center for Chemical Genomics
